Assay outcomes as filed in PubChem.
tim10-1 inh = growth inhibitors of tim10-1 mutant yeast. S. cerevisiae tim10-1 ts strain growth, BacTiter-Glo, 24 h. inhibition, % at 20 µM. 330,000 tested, 2.2% active. AID 463190;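 active means inhibition of at least 40%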;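 further: mutant grown at 25 °C; 0% = DMSO wells with yeast and 100% = wells holding no yeast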
PfHsp90 yeast 2 = growth inhibition of yeast expressing Plasmodium Hsp90; S. cerevisiae expressing PfHsp90, BacTiter-Glo ATP, 48 h; yeast lacking PDR1 and PDR3 efflux regulators; inhibition, % at 9.4 µM; 310,000 tested, 0.32% active;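 active means every replicate shows inhibition above about 80%, whatever the replicate mean, limit read from the data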;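 further: 0% = DMSO neutral controls and 100% = 20 µM radicicol positive controls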
NLRP3 yeast inh = inhibitors of NALP3 inflammasome in yeast | Yeast reconstituted NLRP3/ASC/caspase-1, beta-gal luminescence, 24 h | inhibition, % at 10 µM | 330,000 tested, 0.39% active | AID 2825;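 active means inhibition of 50% or more; inactive means inhibition below 50%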;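 further: plate controls were induced DMSO wells for no effect and uninduced yeast grown without galactose for full effect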
tim23-1 inh = tim23-1 yeast growth inhibition; 330,000 tested, 1.3% active; S. cerevisiae tim23-1 growth, BacTiter-Glo luminescence, 24 h; AID 463212; inhibition, % at 20 µM;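 active means growth inhibition of the mutant yeast at or above 50%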;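 further: temperature-sensitive mutant grown at 25 °C; plate controls were DMSO-treated mutant yeast for no effect and medium wells lacking yeast for full effect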
TIM10 inh = inhibits growth of TIM10 yeast strain | S. cerevisiae TIM10 strain growth, BacTiter-Glo luminescence, 24 h | inhibition, % at 10 µM | AID 463195 | 330,000 tested, 1.4% active;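 active means inhibition of 40% or more at the single tested concentration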;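 further: wild-type TIM10 isogenic control strain grown at permissive 25 °C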
NALP3 yeast conf = confirmation of NALP3 inhibitors in yeast | inhibition, % at 10 µM | yeast expressing human NALP3, luminescence | shares compounds with NLRP3 yeast inh | 1,300 tested, 81% active; in the data active means inhibition above about 48%
Casp1-ASC yeast = caspase-1-ASC yeast counter-screen hit; inhibition, % at 10 µM; AID 488784; yeast expressing Caspase-1-ASC, luminescence counter screen; 1,000 tested, 66% active; shares compounds with NLRP3 yeast inh
NALP3 yeast rt = confirmation retest of NALP3 inhibitors in yeast. shares compounds with NLRP3 yeast inh. yeast expressing human NALP3, luminescence read-out. inhibition, % at 10 µM. 1,000 tested, 53% active. AID 488794
* = called active by the depositor; nt = no result shown. The list is not random: actives were taken first. Their share in the collection is about 3.7%. Unless noted, no stated cut-off is given here; in the data, active means inhibition above about 50%; inactive means the rest.

SMILES | tim10-1 inh | PfHsp90 yeast 2 | NLRP3 yeast inh | tim23-1 inh | TIM10 inh | NALP3 yeast conf | Casp1-ASC yeast | NALP3 yeast rt
Cc1ccc(C(=O)Cn2cnc3ccccc3c2=O)cc1 | 1.4 | 26.2 | 52.4* | 46.4 | 13.8 | 63.8* | 33.5 | 46.2
CSCCC1NC(=O)N(CC(=O)Nc2cccc3ccccc23)C1=O (stereo not given) | -5.9 | -5.3 | 21.3 | 1.1 | -1.9 | nt | nt | nt
O=C(/C=C/c1ccccc1Br)c1ccc2c(c1)OCO2 | 5.0 | 0.3 | 62.0* | 28.1 | 2.0 | 59.7* | 19.6 | 29.1
Cc1cccc(NC(=O)c2ccc(S(=O)(=O)N3CCCCC3)cc2)c1 | 21.6 | 18.2 | 52.0* | 33.1 | 22.9 | 60.0* | 59.9* | 51.9*
COc1ccc(CCNC(=O)CCC(=O)n2ncc3cc(C)ccc32)cc1OC | 8.1 | -15.4 | 23.4 | 12.4 | -0.9 | nt | nt | nt
Brc1ccc(-c2cn3c(n2)SCC3)cc1 | -25.6 | 11.7 | 59.0* | 41.0 | 0.3 | 63.7* | 62.8* | 61.2*
COc1ccc2nc(SCC(=O)NC3CCCC3)c(C)cc2c1 | 5.0 | 8.3 | 58.0* | 2.5 | 15.6 | 71.2* | 53.4* | 49.1
COc1ccc2c(C)cc(SCC(=O)NC3CCCC3)nc2c1 | 5.8 | -18.1 | 48.2 | 27.7 | 12.4 | nt | nt | nt
CCS(=O)(=O)c1ccc2oc(Nc3ccc(OC)cc3)nc2c1 | 35.1 | -12.5 | -116.2 | 11.8 | 26.5 | -16.5 | nt | nt
O=[N+]([O-])c1ccc(N2CCCC2)cc1N1CCCC1 | 5.9 | -34.0 | 58.2* | 22.1 | 0.3 | 52.5* | 63.3* | 52.6*
CCn1cnc2sc(-c3ccccc3)cc2c1=O | 15.3 | 10.9 | 62.5* | 5.9 | 1.8 | 56.2* | 66.0* | 55.7*
O=C1CS/C(=C/C(=O)c2cccc(Cl)c2)N1 | -20.9 | -4.7 | 66.0* | 48.2 | 14.0 | 72.3* | 53.5* | 58.9*
COc1ccc(CCNC(=O)c2nnn(-c3ccc4c(c3)OCCO4)c2N)cc1OC | 21.7 | nt | -0.1 | 4.9 | 15.8 | nt | nt | nt
CC(O)Cn1c(N2CCCC2)nc2c1c(=O)n(C)c(=O)n2C (stereo not given) | -2.2 | 15.3 | 7.2 | 11.2 | 2.5 | nt | nt | nt
Cc1cccc(-c2cc3c(N=O)c4ccccc4c-3n[nH]2)c1 | 25.1 | 22.4 | 13.5 | -10.8 | 14.6 | nt | nt | nt
Cc1ccc(NC(=S)N/N=C/c2ccc(Cl)c([N+](=O)[O-])c2)cc1 | 13.8 | 3.4 | 2.8 | -49.8 | -26.8 | nt | nt | nt
C=C1CCN(C(CC(C)C)C(=O)OC)S(=O)(=O)c2ccccc21 (stereo not given) | 15.2 | 4.5 | 15.7 | 17.4 | 5.7 | nt | nt | nt
N#CC(C#N)=C1NC2(CCCCC2)Cc2ccccc21 | 20.0 | -23.6 | 1.5 | 12.5 | 23.7 | nt | nt | nt
CN1C(=O)NC(c2ccc(Cl)cc2)C2=C1CC(C)(C)CC2=O (stereo not given) | -8.3 | -32.4 | 7.9 | -2.0 | 16.1 | nt | nt | nt
CC1CC(C)(C)N(C(=O)CN2C(=O)c3ccccc3C2=O)c2ccccc21 (stereo not given) | 35.7 | -1.7 | 52.4* | 30.8 | -1.6 | 10.5 | nt | nt
O=C(/C=C/c1ccccc1)c1ccc2c(c1)OCO2 | 4.9 | 2.4 | 53.2* | 12.5 | 1.0 | 40.2 | 41.9 | 33.5
CCOc1cc(/C=C2\C(=O)N(c3ccc(C(N)=O)cc3)N=C2C)ccc1OC(=O)c1cccs1 | 17.5 | 10.5 | 3.9 | 9.4 | 13.7 | nt | nt | nt
COc1ccccc1N=C1SCC(=O)N1Cc1ccco1 | -2.7 | 3.1 | 5.4 | 3.5 | 9.9 | nt | nt | nt
Cn1c(CS(=O)Cc2c(Cl)cccc2Cl)nnc1SCc1c(Cl)cccc1Cl (stereo not given) | 32.4 | -3.5 | -3.8 | 38.8 | 34.6 | nt | nt | nt
CCCC(=O)NC(c1ccc(N(C)C)cc1)c1c(O)ccc2ccccc12 (stereo not given) | 33.4 | 21.7 | -0.3 | 20.9 | 22.4 | nt | nt | nt
SMILES | tim10-1 inh | PfHsp90 yeast 2 | NLRP3 yeast inh | tim23-1 inh | TIM10 inh | NALP3 yeast conf | Casp1-ASC yeast | NALP3 yeast rt
Cc1ccc(C)c(NC(=O)c2cnn(-c3ccccc3)c2C)c1 | -8.9 | 12.0 | 55.1* | 21.7 | -23.5 | 65.6* | 44.9 | 44.7
Cc1c(C(=O)Nc2cccc(F)c2)cnn1-c1ccccc1 | -28.1 | 23.6 | 55.4* | 26.4 | -3.5 | 71.6* | 71.2* | 64.1*
CCn1c(SCC(=O)OC(C)C)nnc1-c1ccccc1OC | 13.2 | -0.7 | 14.8 | 5.3 | 9.2 | nt | nt | nt
Cc1ccc(C)c(C(=O)Cn2ncc(Cl)c(Cl)c2=O)c1 | 23.3 | 25.8 | 20.4 | 43.2 | -4.5 | nt | nt | nt
CCOC(=O)c1c(NC(=O)CSc2nnc(C)o2)sc(C)c1C | 9.7 | 10.3 | 51.9* | 30.5 | 10.0 | 54.2* | 47.6 | 34.4
CC1Cc2ccccc2N1C(=O)c1ccc2snnc2c1 (stereo not given) | 23.8 | nt | 9.9 | 21.0 | 20.0 | nt | nt | nt
O=C(CCNc1ccccc1)c1ccc2c(c1)OCO2 | 5.8 | nt | 55.6* | 4.1 | -23.4 | 64.2* | 64.4* | 46.2
O=C(NCCCCc1ccccc1)c1cccc(Br)c1 | -19.2 | -3.5 | 52.9* | 5.4 | -15.6 | 68.8* | 57.4* | 39.8
CC(C)(C)c1cc(CCC(=O)NN)cc(C(C)(C)C)c1O | 4.4 | nt | 23.6 | 8.3 | -19.2 | nt | nt | nt
COC(=O)C=C1CCC2C3CCC4=CC(=O)C(Br)CC4(C)C3C(=O)CC12C (stereo not given) | nt | -43.5 | nt | nt | nt | nt | nt | nt
CCN1CCC(O)(C(C(=O)O)c2ccccc2)CC1 (stereo not given) | nt | -5.4 | nt | nt | nt | nt | nt | nt
Cn1nc(C(C)(C)C)cc1C(=O)NCc1ccc2c(c1)OCO2 | 17.3 | 12.0 | 2.0 | 12.0 | -9.5 | nt | nt | nt
CC(Sc1nc(C(F)(F)F)nc2ccccc12)C(=O)NC1CCCC1 (stereo not given) | 7.6 | nt | 52.2* | 12.8 | -11.8 | 36.2 | nt | nt
CCc1ccccc1NC(=O)c1cnn(-c2ccccc2)c1C | -7.6 | -4.5 | 51.6* | 29.1 | -14.8 | 73.5* | 60.8* | 55.6*
c1ccc(C2Nc3ccccc3C3OCCCC23)cc1 (stereo not given) | -15.7 | 21.1 | 62.1* | 20.6 | 0.7 | 54.0* | 42.1 | 58.0*
COc1ccc(/C=C/C(=O)c2ccc(O)cc2)cc1CN1CCOCC1 | 15.3 | -13.0 | 23.7 | 23.0 | 7.4 | nt | nt | nt
COc1cc(S(=O)(=O)Nc2ccccc2C(=O)N2CCCCC2)ccc1NC(C)=O | 4.6 | 7.8 | 4.0 | 5.0 | 3.4 | nt | nt | nt
Cc1ccc(NC(=O)Cc2csc(-c3ccccc3)n2)cc1F | -0.6 | 3.4 | 62.4* | 47.9 | 24.1 | 38.2 | 53.5* | 60.2*
Cc1ccc(C)c(C(=O)COC(=O)c2ccccc2N2C(=O)C3C4CCC(C4)C3C2=O)c1 (stereo not given) | 39.2 | -5.5 | 3.8 | 23.6 | 10.6 | nt | nt | nt
COc1ccc(S(=O)(=O)N2CCCC2CNC(=O)C(=O)NCc2ccccc2Cl)cc1 (stereo not given) | 17.2 | 4.2 | 3.5 | 16.0 | 6.6 | nt | nt | nt
CSc1nsc(SCC(=O)NCc2ccc(C)cc2)n1 | -8.0 | 27.7 | 50.6* | 24.7 | -17.2 | 62.1* | 44.0 | 39.5
CC(C)C(=O)Nc1ccc(NC(=O)c2cccc3c(Br)cccc23)cc1 | -17.3 | 0.3 | 13.9 | -13.9 | -8.4 | nt | nt | nt
